Test results published in ChEMBL document CHEMBL4888484, “Replenishing the malaria drug discovery pipeline: Screening and hit evaluation of the MMV Hit Generation Library 1 (HGL1) against asexual blood stage Plasmodium falciparum ,using a nano luciferase reporter read-out” (2022).
Hit rate of the full screen: of about 150,000 compounds, about 540 (0.36%) showed an effect of 50% or more. The sample holds strong results, similar compounds and a random draw of the others, so the mix is not that of the screen.

Tested on: Plasmodium falciparum
Experiment: Primary screen in NF54 nanoGlo assay, in single point, at 2uM, 72h; a lower Z score goes with more inhibition
Assay type: functional, Erythrocyte
Conditions: timepoint 72 hour

| Compound | % Inhibition [%] | Z score |
| --- | --- | --- |
| CCc1ccc(CN2CCC[C@H](CNC(=O)c3ccc[nH]3)C2)nc1 | -4 | 0.44 |
| Cc1cc2nc[nH]c2c(NC(=O)CCc2cc3n(n2)CCNC3)c1C | -7 | 1.44 |
| O=S(=O)(c1cccc(Cl)c1)N1CCc2nc(N3CCCCC3)nc(Oc3ccccc3)c2C1 | 53 | -13.31 |
| CN1C[C@@H](N)C[C@H]1c1nc(COc2ccc(F)cc2)nn1CC(F)(F)F | 1 | -0.2 |
| CN(CC(=O)NCc1cccs1)c1nnc(N2CCCC2=O)s1 | -2 | 0.36 |
| O=C(NCc1cccnc1)c1coc(CN(Cc2ccccc2)Cc2ccccc2C(F)(F)F)n1 | 0 | 0.02 |
| COc1cccc(CN2C(=O)N[C@@](C)(C3CCN(C(=O)c4cccnc4OC)CC3)C2=O)c1OC | 8 | -1.05 |
| c1ccc(C(c2ccccc2)N2CCN(c3nn4cnnc4c4ccccc34)CC2)cc1 | 81 | -11.8 |
| COc1cc(NC(C)(C)CN2CCOCC2)ncn1 | -11 | 0.99 |
| CC1CC(N2CCCC(n3cnc4ccccc43)C2)CN1C (stereo not given) | -5 | 0.43 |
| Cc1nc(Nc2ccc3c(c2)OCCO3)cc(-c2ccccc2)n1 | 5 | -0.89 |
| O=C(NC1(c2ncon2)CCOCC1)c1cc2ccccn2c1 | -4 | 0.42 |
| COc1ccc(N2C(=O)c3ccccc3[C@@H]2c2cn(C)c3ccccc23)cc1 | 7 | -0.85 |
| Cn1cccc1CN[C@H]1CCOc2ccc(F)cc21 | -10 | 1.36 |
| O=C(Nc1cccc2cccnc12)c1ccccn1 | 79 | -8.04 |
| COc1ccccc1-n1c(=O)n(C2CCCC2)c(=O)c2c1ncn2Cc1ccccc1Cl | 37 | -4.79 |
| CC(C)C(=O)NCCN(C)Cc1ccc(C#N)cc1Br | -19 | 2.19 |
| Cc1cccc2c1OCC[C@@H]2NCc1cnn(C(C)C)c1 | 0 | 0 |
| COc1ccc(-[n+]2c(-c3ccccc3)cn3c2CCC3)cc1 | 79 | -11.37 |
| Cc1nn(C)c(Cl)c1NC(=O)OCc1ccc(F)cc1 | 54 | -1.24 |
| CC(C)N(CC(=O)Nc1nccs1)C(=O)COCc1ccccc1 | -7 | 0.71 |
| CCC(=O)N1c2ncnn2C(c2ccc(C)cc2)CC1c1ccccc1 (stereo not given) | 3 | -0.41 |

| Compound | % Inhibition [%] | Z score |
| --- | --- | --- |
| Cc1ccccc1OC[C@@H](O)CN(C(C)C)C(C)C | -2 | 0.31 |
| CCCCn1c(NC(=O)c2ccccc2Cl)c(S(=O)(=O)c2ccccc2)c2nc3ccccc3nc21 | -7 | 0.7 |
| Cc1ccc(S(=O)(=O)N2CCN(C(=O)NCc3nccn3C)CC2)cc1 | -12 | 2.31 |
| CCS(=O)(=O)CCNC(=O)c1ccnc(C(C)C)n1 | -4 | 0.73 |
| COCCN1CCC(CN(Cc2ccncc2)Cc2cc(C)c(C)o2)CC1 | -30 | 4.08 |
| COc1ccc(NC(=O)c2sc3nc(C)c(C(=O)Nc4ccc(C)cc4C)c(-c4ccccc4Cl)c3c2N)cc1 | 38 | -3.76 |
| CCC(C(=O)Nc1ccc2c(c1)CN(CCc1ccccc1)C(=O)C(C)O2)c1ccccc1 (stereo not given) | -7 | 0.66 |
| Cc1ccc(CNC(=O)CCNc2c(-c3cccc(F)c3)nc3cnccn23)o1 | -18 | 2.57 |
| COc1cc(C(=O)Nc2cccc(-c3nc(C)cc(=O)[nH]3)c2)ccc1OCc1cscn1 | -2 | 0.29 |
| O=C(Cn1cc(F)ccc1=O)N1CCc2ccccc21 | -8 | 1.07 |
| Cc1nc(C)c(C(=O)OCc2cccc3cccnc23)s1 | -18 | 3.51 |
| Cn1c(-c2ccc(Cl)c(Cl)c2)c[n+](CC(=O)c2ccc(-c3ccccc3)cc2)c1N | 53 | -0.87 |
| CO[C@H]1CCOC[C@@H]1NC1CCN(c2ncc3ccc(F)cc3n2)CC1 | 1 | -0.16 |
| Cc1cc(C(=O)N(CC2CCC2)CC(F)(F)F)[nH]n1 | -10 | 1.63 |
| Cc1ccc(Nc2nc(N)nc(CN3CCCCCCC3)n2)cc1 | -5 | 0.66 |
| CCN(CC)c1nc2cc(C(=O)NCc3ccc(C)cc3)ccc2c(=O)n1Cc1ccccc1 | 5 | -0.78 |
| CC(C)C(=O)NCC(=O)N1CC[C@@]2(CCCN(CCCc3ccccc3)C2)C1 | -7 | 1.41 |
| CCC1(N2CCOCC2)CCN(c2ncc(C(F)(F)F)s2)CC1 | 12 | -1.55 |
| Cc1cccc(C(=O)Nc2nc3cc4sc(NC(=O)c5cccc(C)c5)nc4cc3s2)c1 | 64 | 0.77 |
| COC(=O)Nc1nc(-c2ccccc2)c(-c2nccc(OCC(F)(F)F)c2C)s1 | 30 | -3.82 |
| Oc1ccccc1CNc1cccc2c[nH]nc12 | -4 | 0.68 |
| Cc1cccc(NC(=O)Cn2ccc3ccc(-c4nnc(C)o4)cc32)c1 | 6 | -0.76 |

| Compound | % Inhibition [%] | Z score |
| --- | --- | --- |
| COc1cccc(CNC(=O)c2cnn3c4c(cnc23)C[C@@H](C)CC4)c1 | 0 | 0.03 |
| N[C@H]1CC2(CCC2)Oc2ccc(Br)cc21 | -4 | 0.62 |
| CCN(C(=O)c1ccccc1Cc1ccc(C)cc1)C1CCOCC1 | -13 | 1.36 |
| CCN1CCC(N(C)C(=O)Cc2csc(-c3cccnc3)n2)CC1 | 61 | 0.93 |
| Cc1ccc(O)c(CNCC2(c3ccccc3Cl)CCOCC2)n1 | 98 | -10.48 |
| Cc1nccn1CC(=O)N[C@@H](C)C1=CCCCC1 | 3 | -0.38 |
| COc1ccccc1CNc1nc2[nH]c3c(c(=O)n2n1)CCCC3 | 8 | -0.7 |
| Cn1c(=O)c2c(-c3ccc(Br)cc3)n(-c3cccc4cccnc34)cc2n(C)c1=O | -4 | 0.72 |
| CCCN(CCC)C(=O)c1cc(F)ccc1OC | -10 | 1.09 |
| COc1ccccc1NC(=O)C1C(=O)NC23CCCCC2C1c1ccccc1O3 (stereo not given) | -8 | 1.04 |
| O=C(Cn1nc(-n2cccn2)ccc1=O)NCc1ccco1 | -7 | 1.27 |
| Cc1cc(C(=O)Cn2cc(Cl)c(=O)[nH]c2=O)c(Cl)cc1F | -1 | 0.1 |
| COc1ccc(C2CN(Cc3ccccn3)CC2CN(Cc2ccc(F)cc2)C(C)=O)cc1 (stereo not given) | 15 | -1.72 |
| Cc1ccccc1OCC(=O)NS(C)(=O)=O | -1 | 0.11 |
| COc1cc(C(=O)NCCNC(=O)c2cc(-c3ccccc3)nc3ccccc23)cc(OC)c1OC | -11 | 1.69 |
| S=c1cc(-c2ccccc2)n(CCCc2ccccc2)c2c1CCCC2 | -6 | 0.85 |
| COc1ccc(F)cc1S(=O)(=O)N1CCc2ncncc2C1 | -3 | 0.62 |
| CNC(=O)c1cc(S(=O)(=O)N2CC=CC2)cn1C | -4 | 0.78 |
| CC(C)c1cc(=O)[nH]c(-n2nc(C3CC3)cc2NC(=O)Cc2ccc(Cl)cc2)n1 | 74 | -12.5 |
| CCCc1cc(-c2nc(-c3ccc(-n4nc(C)cc4N)cc3)no2)n(C)n1 | 71 | -14.18 |
| CC(C)[C@H](NC(=O)[C@H](Cc1ccccc1)n1cnnn1)c1nc2ccccc2[nH]1 | -15 | 1.85 |
| C#CCOCC(O)CN(Cc1c(-c2ccccc2)noc1N1CCC(C)CC1)CC1CCCO1 (stereo not given) | 59 | 1.43 |

| Compound | % Inhibition [%] | Z score |
| --- | --- | --- |
| Oc1ccccc1CNc1cccc2cccnc12 | 96 | -8.95 |
| Cn1c(-c2ccc(Br)cc2)c[n+](CC(=O)c2ccc(Br)cc2)c1N | 41 | 0.35 |
| Cc1cc(C(=O)N[C@@H]2COC(C)(C)C2)n(C2CCOCC2)n1 | 3 | -0.34 |
| COc1ccc(-c2cc3nc(C)cc(N4CCN(C/C=C/c5ccccc5)CC4)n3n2)cc1OC | 51 | -9.31 |
| Cn1ncc2c1CCCN(c1nccn3nc(C(F)(F)F)cc13)C2 | -10 | 1.44 |
| CC(=O)Nc1ccc(-c2nc(-c3cccnn3)no2)c(C)c1 | -22 | 2.61 |
| COc1ccc(C(=O)Nc2ccc3nc4c(c(Nc5ccc(OC)c(OC)c5)c3c2)CCCC4)c(OC)c1 | -8 | 0.97 |
| COc1ccc(-c2csc(-c3nc(-c4cccc(Cl)c4)cs3)n2)cc1 | -13 | 1.47 |
| Cc1ccc(NC(=O)c2c(C)nc3sc(C(=O)NCc4ccccc4)c(N)c3c2-c2cccnc2)c(C)c1 | 21 | -3.35 |
| CS(=O)(=O)N1CCN(S(=O)(=O)N2CCN(c3ccccc3Cl)CC2)CC1 | 5 | -0.74 |
| COCCN(CCOC)C(=O)c1cnn(C)c1 | -6 | 0.88 |
| COC[C@H]1CCCN1S(=O)(=O)N1CCC(c2cc[nH]n2)CC1 | -7 | 0.81 |
| CC(C)NC[C@H](O)Cn1c(-c2ccccc2)ccc1-c1ccccc1 | 8 | -1.24 |
| COc1ccc(OC)c(CNc2cc[nH]n2)c1 | -5 | 0.8 |
| CC(C)NC(=O)CN(C)CC(=O)Nc1cc(C2CCCC2)nn1-c1ccccc1 | 1 | -0.16 |
| c1ccc2oc(-c3nc(C4CC4)n[nH]3)cc2c1 | -12 | 1.37 |
| COc1ccc(Nc2nnc(-c3ccc(NC(=O)C(=O)NCCCn4ccnc4)cc3)s2)cc1 | 66 | -7.06 |
| O=C(Nc1ccnn1C1CCC1)c1ccc(-c2cn[nH]c2)cn1 | -10 | 1.42 |
| O=C(c1cccc(-n2cnnn2)c1)N1CCn2c1nc1ccccc12 | 2 | -0.23 |
